hgDAF12 agonist – H. glycines DAF-12 receptor agonists, primary screen, cell-based, luminescence, HEK293, GAL4 fusion, UAS-luciferase; hit rate 1.8% among 370,000; HEK293 GAL4-hgDAF12 UAS-luciferase reporter, agonist luminescence; normalized to butyrate control; Nuclear hormone receptor DAF-12 (Heterodera glycines), GAL4 fusion; AID 687014, 2013; activation, % at 6.8 µM;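 active means activation above a cutoff set at the mean of all screened compounds plus 3 SD, cut at about 10% in these data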
esBAF inh – Bmi1 luciferase reporter increase in mESCs, primary screen, esBAF inhibitor project, mouse ES cells, Bmi1 luciferase knock-in, single point; 24 h; 100% = twice the neutral-well signal; reporter increase, % at 12.5 µM; hit rate 2% among 350,000; in the data active means activation above about 40%; inconclusive means no clear call, values can overlap the other calls;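 further: a rise in the Bmi1 reporter signal indicates esBAF inhibition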
DAX1 inh – DAX1 (NR0B1) inhibitors on StAR promoter, primary screen, cell-based, luminescence, SF-1 (NR5A1), full-length DAX-1; hit rate 1.1% among 370,000; HEK293T StAR-luciferase reporter, SF-1/DAX-1 repression relief; inhibition, % at 6.8 µM; AID 652010, 2013;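 active means inhibition above the mean over all tested compounds plus 3 SD, cut at about 3.6% in these data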;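 further: higher inhibition means more luminescence from relief of DAX-1 repression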
hcDAF-12 act – H. contortus DAF-12 nuclear receptor activators, primary screen, cell-based, luminescence, HEK293, lit1-tk-luc reporter; HEK293 hcDAF-12 lit1-tk-luc reporter; 0% DMSO, 100% Δ7-dafachronic acid; activation, % at 6.8 µM; hit rate 1.4% among 370,000; AID 652067, 2013;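 active means activation above the mean of all tested compounds plus 3 SD, cut at about 5.5% in these data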
ssDAF-12 act – S. stercoralis DAF-12 nuclear receptor activators, primary screen, cell-based, luminescence, HEK293, GRIP1 co-expression, lit1-tk-luc; Nuclear hormone receptor DAF-12 (Strongyloides stercoralis); HEK293 ssDAF-12/GRIP1 lit1-tk-luc reporter; % of 3 µM dafachronic acid response; activation, % at 6.8 µM; hit rate 1% among 370,000; AID 652126, 2013;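 active means activation above the mean over all tested compounds plus 3 SD, cut at about 0.9% in these data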
Wnt bcat act – Wnt/beta-catenin pathway activators, primary screen, cell-based, plate reader, single point | AID 743398, 2014 | activation, % at 9.35 µM | Wnt/beta-catenin reporter cell assay, activator | hit rate 1.2% among 300,000; in the data active means activation above about 30%, passing the limit was not always enough; inconclusive means no clear call, values can overlap the other calls
DAX1 conf – DAX1 (NR0B1) inhibitors relieving SF-1 repression, confirmation, cell-based, luminescence, HEK293T, full-length DAX-1, SF-1 activated StAR promoter; shares compounds with DAX1 inh; hit rate 87% among 2,400; HEK293T StAR-promoter luciferase reporter, SF-1/DAX-1 repression; inhibition, % at 6.8 µM;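 active means inhibition above the average of every tested compound plus 3 SD, cut at about 3.8% in these data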
SF1 AF2mut Luc – StAR reporter signal changes without DAX1, counter-screen for DAX1 inhibitor project, cell-based, luminescence, AF-2 mutant SF-1, transactivation | shares compounds with DAX1 inh | HEK293 StAR-luciferase, SF-1 AF2 mutant | inhibition, % at 6.8 µM | hit rate 78% among 2,400 | AID 652136, 2013;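 active means inhibition above the mean of all tested compounds plus 3 SD, cut at about 3% in these data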
LXR ag – LXR agonists, Gal4 luciferase reporter, confirmation, counter-screen for hcDAF-12 agonist project, cell-based, luminescence, HEK293, H. contortus campaign; 3,400 tested, under 10 active; AID 743027, 2013; shares compounds with hcDAF-12 act; activation, % at 6.8 µM; HEK293 Gal4-LXR tk-luc reporter, 24 h; normalized: DMSO 0%, positive control 100%;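 active means mean percent activation of the reporter above a cutoff set as the average over tested compounds plus their standard deviation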
Target sequence (P55055 whole entry, looked up, the tested form may be a part): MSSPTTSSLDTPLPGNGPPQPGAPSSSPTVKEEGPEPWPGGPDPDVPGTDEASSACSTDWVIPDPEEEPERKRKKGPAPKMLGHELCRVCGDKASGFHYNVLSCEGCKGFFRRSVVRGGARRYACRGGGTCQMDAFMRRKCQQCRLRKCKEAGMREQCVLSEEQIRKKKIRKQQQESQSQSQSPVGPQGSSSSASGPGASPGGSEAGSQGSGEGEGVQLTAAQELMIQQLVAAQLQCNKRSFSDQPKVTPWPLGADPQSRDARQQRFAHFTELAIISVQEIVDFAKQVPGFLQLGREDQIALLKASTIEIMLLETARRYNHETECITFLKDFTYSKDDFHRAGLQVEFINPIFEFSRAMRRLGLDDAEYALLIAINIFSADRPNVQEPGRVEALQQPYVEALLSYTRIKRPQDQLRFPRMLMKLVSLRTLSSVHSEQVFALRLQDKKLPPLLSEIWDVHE
hcDAF12 ag – H. contortus DAF-12 receptor agonists, confirmation, cell-based, luminescence, HEK293, lit1-tk-luc, triplicate; hit rate 61% among 3,400; activation, % at 6.8 µM; HEK293 hcDAF-12 lit1-tk-luc reporter; % of Δ7-dafachronic acid response; shares compounds with hcDAF-12 act;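 active means mean activation across triplicate tests above the threshold derived from the earlier primary screen, cut at about 5.5% in these data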
hgDAF12 conf – H. glycines DAF-12 receptor agonists, confirmation, cell-based, luminescence, HEK293, GAL4-LBD fusion | hit rate 80% among 3,300 | HEK293 GAL4-hgDAF12 luciferase reporter, agonist mode; percent of butyrate response | activation, % at 6.8 µM | shares compounds with hgDAF12 agonist;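 active means mean activation over triplicate wells above the hit cutoff derived from the earlier primary screen, cut at about 11% in these data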
LXR ag 2 – LXR agonists, Gal4 luciferase reporter, confirmation, counter-screen for hgDAF-12 agonist project, cell-based, luminescence, HEK293, H. glycines campaign. shares compounds with hgDAF12 agonist. 24 h. activation, % at 6.8 µM. 3,300 tested, under 10 active;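 active means mean activation of the triplicate above a set limit carried over from the primary screen, none filed active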
Of the large screens only hits and unclear results are named; the others gave an inactive call (follow-up assays come after a bar, where shown). In the library only some 4.2% were active in any assay of this set; here they are far more common.

COCC(=O)Nc1ccc2c(c1)OC[C@@H](C)N(C(=O)c1ccncc1)C[C@H](C)[C@@H](OC)CN(C)C2=O	none (no result: hgDAF12 agonist, DAX1 inh, hcDAF-12 act, ssDAF-12 act, Wnt bcat act)
NC(=O)c1cc(Cl)ccc1OCC(=O)Nc1ccc2c(c1)OCO2	hgDAF12 agonist 16, DAX1 inh 12, Wnt bcat act 68 | DAX1 conf 12 | SF1 AF2mut Luc 8.7 | hgDAF12 conf 15 | LXR ag 2 inactive
C[C@@H]1CN([C@@H](C)CO)C(=O)Cc2cc(NC(=O)Nc3cccc4ccccc34)ccc2O[C@H]1CN(C)C	none (no result: hgDAF12 agonist, DAX1 inh, hcDAF-12 act, ssDAF-12 act, Wnt bcat act)
C[C@H]1CCCCO[C@H](CN(C)Cc2ccncc2)[C@@H](C)CN([C@@H](C)CO)C(=O)c2cc(NC(=O)c3ccccc3)ccc2O1	none (no result: hgDAF12 agonist, DAX1 inh, hcDAF-12 act, ssDAF-12 act, Wnt bcat act)
CC(C)c1ccc(C(=O)NC2=NCCS2)cc1	hgDAF12 agonist 18, DAX1 inh 5.5, Wnt bcat act 45 | DAX1 conf 19 | SF1 AF2mut Luc 7.0 | hgDAF12 conf 14 | LXR ag 2 inactive
CCNC(=O)C[C@H]1CC[C@H]2[C@H](COc3ccc(NC(=O)c4ccc(F)c(F)c4)cc3C(=O)N2C)O1	none (no result: hgDAF12 agonist, DAX1 inh, hcDAF-12 act, ssDAF-12 act, Wnt bcat act)
O=C(NC1=NCCS1)c1sc2ccccc2c1Cl	hgDAF12 agonist 21, esBAF inh inconclusive, DAX1 inh 4.7, hcDAF-12 act 11, ssDAF-12 act 1.1 | DAX1 conf 12 | SF1 AF2mut Luc 7.4 | LXR ag inactive | hcDAF12 ag 9.7 | hgDAF12 conf 15 | LXR ag 2 inactive
Cc1noc(C)c1COC(=O)CCc1nc2ccccc2s1	none
N/C(=N\OC(=O)c1ccc2ccccc2c1)c1ccccc1Cl	hgDAF12 agonist 14, esBAF inh 65, DAX1 inh 8.8, Wnt bcat act 47 | DAX1 conf inactive | SF1 AF2mut Luc 3.5 | hgDAF12 conf 13 | LXR ag 2 inactive

Assay outcomes: PubChem, several laboratories
